Eight compounds from the supplement of paper PMC9262897, “Low-cost anti-mycobacterial drug discovery using engineered E. coli” (Nature Communications, 2022) can be followed below.

Counter-ions that a name gives are not always drawn. ± gives the standard deviation of the averaged measurements.

The test has as its system E. coli TESEC Mtb Alr. As to the kind of experiment: growth (OD600 after 10 h); higher = more growth (less inhibition). As to conditions: compound 0.1 mM. The protocol:
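TESEC Mtb Alr E. coli, or the Alr+ wild-type control, in 384-well plates with Prestwick library compounds at 0.1 mM and 1% DMSO, across arabinose induction levels of 1E3 to 1E7 nM. Growth is read as OD600 after 10 h at 37 °C in triplicate biological replicates.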

Setting [1] is: arabinose 1000 nM, raw OD600 reference: median of DMSO wells 0.294, cell-free background 0.041.
Where [2] appears, read: arabinose 10000 nM, raw OD600 reference: median of DMSO wells 0.264, cell-free background 0.041.
Where [3] appears, read: arabinose 100000 nM, raw OD600 reference: median of DMSO wells 0.201, cell-free background 0.041.
Setting [4] is: arabinose 1000000 nM, raw OD600 reference: median of DMSO wells 0.193, cell-free background 0.041.
The mark [5] stands for this setting: arabinose 10000000 nM, raw OD600 reference: median of DMSO wells 0.146, cell-free background 0.041.

The compound `Clc1ccc2c(c1)C(N1CCNCC1)=Nc1ccccc1O2` [Amoxapine] displayed a growth under setting [1] of 0.171 ± 0.0069; a growth under setting [2] of 0.16 ± 0.0024; a growth under setting [3] of 0.162 ± 0.0019; a growth under setting [4] of 0.0713 ± 0.0015; a growth under setting [5] of 0.105 ± 0.0015.
For `Nc1nc(=O)n([C@@H]2CS[C@H](CO)O2)cc1F` [(-)-Emtricitabine], the growth is, setting by setting: under setting [1], 0.285 ± 0.0065; under setting [2], 0.248 ± 0.0044; under setting [3], 0.254 ± 0.061; under setting [4], 0.172 ± 0.0027; under setting [5], 0.147 ± 0.005.
In the case of `CN[C@@H]1[C@H](O[C@H]2[C@H](O[C@H]3[C@H](O)[C@@H](O)[C@H](N=C(N)N)[C@@H](O)[C@@H]3N=C(N)N)O[C@@H](C)[C@]2(O)C=O)O[C@@H](CO)[C@H](O)[C@H]1O` [Streptomycin sulfate], the growth reads like this: under setting [1], 0.04617 ± 0.00029; under setting [2], 0.0396 ± 0.00055; under setting [3], 0.04577 ± 0.00042; under setting [4], 0.03957 ± 0.00025; under setting [5], 0.0731 ± 0.0022.
The matching figures for `Cc1c(N(C)C)c(=O)n(-c2ccccc2)n1C` [Amidopyrine]: 0.28 ± 0.016, 0.2721 ± 0.0006, 0.225 ± 0.02, 0.184 ± 0.0082 and 0.138 ± 0.0025.
Taken in the same sequence, the figures for `CO[C@H]1C[C@H](O[C@H]2[C@H](C)[C@@H](O[C@@H]3O[C@H](C)C[C@H](N(C)C)[C@H]3OC(C)=O)[C@@H](C)C[C@@]3(CO3)C(=O)[C@H](C)[C@@H](OC(C)=O)[C@@H](C)[C@@H](C)OC(=O)[C@@H]2C)O[C@@H](C)[C@@H]1OC(C)=O` [Troleandomycin] were 0.0647 ± 0.0085, 0.0495 ± 0.0021, 0.0702 ± 0.0019, 0.04923 ± 0.00025 and 0.0672 ± 0.00087.
Turning to `CN(C/C=C/c1ccccc1)Cc1cccc2ccccc12` [Naftifine hydrochloride], the growth runs as follows: under setting [1], 0.0444 ± 0.001; under setting [2], 0.04317 ± 0.00021; under setting [3], 0.045 ± 0.0005; under setting [4], 0.0437 ± 0.0015; under setting [5], 0.0527 ± 0.00066.
Consider `CNCC[C@@H](Oc1ccccc1C)c1ccccc1` [Tomoxetine hydrochloride], for which the growth by setting is: under setting [1], 0.254 ± 0.0027; under setting [2], 0.272 ± 0.0044; under setting [3], 0.211 ± 0.019; under setting [4], 0.139 ± 0.0019; under setting [5], 0.173 ± 0.0034.
Taken in the same sequence, the figures for `C[C@@H](O)[C@H]1C(=O)N2C(C(=O)O)=C(SCCNC=N)C[C@H]12` [Imipenem] were 0.282 ± 0.0094, 0.269 ± 0.0053, 0.202 ± 0.035, 0.174 ± 0.0056 and 0.136 ± 0.0047.
